The values that follow come from PubChem BioAssay (EPA / NIEHS).

“And” between values parts separate entries of the source, which are not always exact repeats. Identical values can stand only once. More than one record can exist for a structure, and the calls need not agree. The source made the active and inactive calls. Rule for the calls: active = hit-call score of the fitted dose curve at least 0.9, where 1 is the maximum; inactive = score below 0.9.

The target in experiment [1] is Paired box protein Pax-6 (Homo sapiens) (UniProt P26367). The experiment is described as follows: ATG_Pax6_CIS: Attagene CIS-FACTORIAL HepG2 Assay for human Paired Box 6 (PAX6) (AID 2282956). To be noted: HepG2 CIS-FACTORIAL PAX6 reporter transcription, RNA readout; actives raise or lower the signal. In outline: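 HepG2 cells transiently transfected with multiplexed cis-promoter reporter units (endogenous TF activity) were dosed for 24 h. Reporter mRNA was quantified by RT-PCR, 6-FAM labeling, HpaI digestion and capillary electrophoresis; bidirectional fitting versus DMSO baseline.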
Chain of Paired box protein Pax-6 (Homo sapiens) (P26367 whole entry, looked up): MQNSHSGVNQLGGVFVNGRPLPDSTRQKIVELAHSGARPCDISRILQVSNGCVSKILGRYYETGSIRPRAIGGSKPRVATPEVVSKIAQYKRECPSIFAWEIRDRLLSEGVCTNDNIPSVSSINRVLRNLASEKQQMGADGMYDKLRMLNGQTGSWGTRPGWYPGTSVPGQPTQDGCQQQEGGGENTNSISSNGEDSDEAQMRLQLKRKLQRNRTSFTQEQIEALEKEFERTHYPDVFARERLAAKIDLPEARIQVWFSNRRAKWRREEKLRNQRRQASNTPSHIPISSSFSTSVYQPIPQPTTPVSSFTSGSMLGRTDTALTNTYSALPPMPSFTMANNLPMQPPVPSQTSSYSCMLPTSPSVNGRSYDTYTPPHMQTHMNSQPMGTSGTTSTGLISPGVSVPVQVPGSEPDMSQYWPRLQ

Experiment [2] can be described thus: ATG_PXRE_CIS: Attagene CIS-FACTORIAL HepG2 Assay for human Pregnane X Receptor Element (PXRE) (AID 2282957). To be noted: HepG2 Attagene CIS-FACTORIAL PXRE reporter, mRNA; actives raise or lower the signal. The essentials: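 Cells: HepG2, transiently transfected reporter units under cis promoter control. Exposure: 24 h. Detection: reporter mRNA via RT-PCR/CE fluorescence; bidirectional fitting, DMSO-referenced.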

The nature of experiment [3]: ATG_PPRE_CIS: Attagene CIS-FACTORIAL HepG2 Assay for human Peroxisome Proliferator-activated Response Element (PPRE) (AID 2282958). The conditions noted are these: HepG2 PPRE cis-element reporter, Attagene transcription factor profiling; actives raise or lower the signal. The essentials:
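HepG2, transient MRTU transfection (cis promoter elements, endogenous TFs). 24 h dosing. RNA → oligo(dT) RT → PCR → 6-FAM primer extension → HpaI digest → CE. Bidirectional fit vs DMSO.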

The nature of experiment [4]: ATG_RORE_CIS: Attagene CIS-FACTORIAL HepG2 Assay for human RAR-related Orphan Receptor Element (RORE) (AID 2282959). The conditions noted are these: HepG2 Attagene cis-factorial RORE reporter, mRNA; actives raise or lower the signal. The essentials:
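Transient MRTU transfection of human HepG2 liver cells (FuGene 6); 24 h compound exposure; TriZol RNA, oligo(dT) RT, PCR, FAM labeling, HpaI cut, CE fragment analysis. DMSO = negative control/baseline.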

Experiment [5] is described as follows: ATG_Sox_CIS: Attagene CIS-FACTORIAL HepG2 Assay for human SRY-box transcription factor (SOX) (AID 2282960). To be noted: HepG2 Attagene cis-factorial SOX reporter, mRNA; actives raise or lower the signal. The essentials: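 Endogenous factor activity in human liver HepG2 cells carrying transfected cis-regulated reporter units. RNA taken 24 h post-dose, reverse-transcribed, PCR-amplified and sized by capillary electrophoresis. Gain or loss of signal fitted relative to DMSO.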

The target in experiment [6] is Transcription factor Sp1 (Homo sapiens) (UniProt P08047). The experiment is described as follows: ATG_Sp1_CIS: Attagene CIS-FACTORIAL HepG2 Assay for human Specificity Protein 1 (Sp1) (AID 2282961). To be noted: HepG2 Sp1 cis-reporter transcription, actives raise or lower the signal. In outline: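 Transient MRTU-transfected HepG2, 24 h compound exposure. Total RNA → oligo(dT) RT → PCR of reporter → 6-FAM primer extension → HpaI digest → CE. Endpoint fitted both directions vs DMSO.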
Chain of Transcription factor Sp1 (Homo sapiens) (P08047 whole entry, looked up): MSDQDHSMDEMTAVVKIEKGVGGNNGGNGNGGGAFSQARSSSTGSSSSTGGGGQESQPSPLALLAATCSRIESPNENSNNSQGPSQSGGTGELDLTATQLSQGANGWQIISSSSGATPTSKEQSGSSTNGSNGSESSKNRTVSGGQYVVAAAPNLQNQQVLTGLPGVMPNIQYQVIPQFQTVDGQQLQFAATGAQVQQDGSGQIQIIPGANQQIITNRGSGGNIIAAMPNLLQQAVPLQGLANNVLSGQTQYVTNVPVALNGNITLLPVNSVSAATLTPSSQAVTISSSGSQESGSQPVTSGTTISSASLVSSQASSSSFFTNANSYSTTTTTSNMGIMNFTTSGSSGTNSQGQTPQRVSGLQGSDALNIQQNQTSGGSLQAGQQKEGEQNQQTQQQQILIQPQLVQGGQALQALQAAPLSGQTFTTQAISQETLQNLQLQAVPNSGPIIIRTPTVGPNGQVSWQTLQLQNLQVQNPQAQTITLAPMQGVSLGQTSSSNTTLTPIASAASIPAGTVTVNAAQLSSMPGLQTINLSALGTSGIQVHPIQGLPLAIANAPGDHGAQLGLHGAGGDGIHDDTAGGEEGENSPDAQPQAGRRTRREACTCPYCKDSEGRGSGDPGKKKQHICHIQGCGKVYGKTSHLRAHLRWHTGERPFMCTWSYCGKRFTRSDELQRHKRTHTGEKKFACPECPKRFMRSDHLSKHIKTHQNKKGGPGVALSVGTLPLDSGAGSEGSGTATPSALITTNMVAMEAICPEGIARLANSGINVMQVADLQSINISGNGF

Experiment [7] can be described thus: ATG_SREBP_CIS: Attagene CIS-FACTORIAL HepG2 Assay for human Sterol Regulatory Element Binding (SREBP) (AID 2282962). The conditions noted are these: HepG2 Attagene cis-factorial SREBP reporter, mRNA; actives raise or lower the signal. The essentials:
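HepG2 cells transiently transfected with multiplexed cis-element reporter units report endogenous transcription factor activity. After 24 h of chemical exposure, reporter mRNA was quantified by RT-PCR, 6-FAM labelling, HpaI digestion and capillary electrophoresis; bidirectional fits used DMSO as baseline.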

For experiment [8], the target named is Signal transducer and activator of transcription 3 (Homo sapiens) (UniProt P40763). The experiment in a line: ATG_STAT3_CIS: Attagene CIS-FACTORIAL HepG2 Assay for human Signal Transducer and Activator of Transcription 3 (STAT3) (AID 2282963). To be noted: HepG2, Attagene cis-factorial STAT3 reporter transcription; actives raise or lower the signal. In outline:
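Endogenous STAT3-responsive cis-element activity was read in transiently transfected HepG2 cells after 24 h treatment. Reporter transcripts were quantified via RT-PCR and capillary electrophoresis, with DMSO as negative control and bidirectional curve fitting.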

Experiment [9] is described as follows: ATG_TA_CIS: Attagene CIS-FACTORIAL HepG2 Assay for human TA Basal Promoter (AID 2282964). To be noted: HepG2 Attagene CIS-factorial TA basal promoter reporter; actives raise or lower the signal. In outline: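 Background-control readout: TA basal promoter reporter mRNA, fitted in both directions relative to DMSO. Measured by RT-PCR and capillary electrophoresis 24 hours after treating HepG2 human liver cells transiently carrying multiplexed cis-regulated reporter constructs.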

Experiment [10] in a line: ATG_TCF_b_cat_CIS: Attagene CIS-FACTORIAL HepG2 Assay for human T-Cell-Factor with beta-catenin (TCF/b-cat) (AID 2282965). The conditions noted are these: HepG2 TCF/beta-catenin cis-reporter transcription, actives raise or lower the signal. In outline:
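Endogenous transcription factor activity is captured through cis-promoter reporter constructs transiently introduced into human HepG2 liver cells. Induced reporter mRNA is measured after 24 h and fitted bidirectionally relative to DMSO.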

Chain of Signal transducer and activator of transcription 3 (Homo sapiens) (P40763 whole entry, looked up): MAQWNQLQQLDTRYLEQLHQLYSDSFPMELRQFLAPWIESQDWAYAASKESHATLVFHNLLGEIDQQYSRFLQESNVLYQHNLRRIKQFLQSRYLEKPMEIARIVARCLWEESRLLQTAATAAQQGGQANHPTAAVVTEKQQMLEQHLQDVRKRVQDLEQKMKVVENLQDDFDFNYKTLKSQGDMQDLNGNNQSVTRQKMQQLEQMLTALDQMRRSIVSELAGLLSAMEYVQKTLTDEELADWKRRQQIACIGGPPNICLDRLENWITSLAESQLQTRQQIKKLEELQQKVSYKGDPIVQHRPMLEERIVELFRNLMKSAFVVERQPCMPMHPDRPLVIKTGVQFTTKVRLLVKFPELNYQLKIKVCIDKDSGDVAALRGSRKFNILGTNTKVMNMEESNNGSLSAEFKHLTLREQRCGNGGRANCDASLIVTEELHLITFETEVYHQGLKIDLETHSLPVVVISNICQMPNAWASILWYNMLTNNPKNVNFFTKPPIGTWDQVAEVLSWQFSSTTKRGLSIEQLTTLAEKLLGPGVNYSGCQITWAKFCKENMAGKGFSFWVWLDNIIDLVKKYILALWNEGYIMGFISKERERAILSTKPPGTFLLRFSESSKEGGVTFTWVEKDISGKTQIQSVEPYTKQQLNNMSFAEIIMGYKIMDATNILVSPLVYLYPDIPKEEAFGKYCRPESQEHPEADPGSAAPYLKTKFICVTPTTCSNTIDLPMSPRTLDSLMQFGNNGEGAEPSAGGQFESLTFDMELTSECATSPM

As to `Cc1ccc(C)c(S(=O)(=O)O)c1`, the result in experiment [1], in experiment [2], in [3], in [4], in experiment [5] and in experiment [6] was inactive. The result in experiment [7], in experiment [8] and in experiment [9] was inactive.

Take `CCN(CCC#N)c1ccccc1`: the outcome in experiment [1], in experiment [3], in experiment [4], in [5], in experiment [6] and in [7] was inactive. The compound was classed as inactive in experiment [8] and in experiment [9]. Moreover, the AC50 in experiment [2] was 39.6 µM (active).

For `O=C1c2ccc(O)c(O)c2C(=O)c2c(O)ccc(O)c21`, the outcome in experiment [1], in experiment [3], in [4], in experiment [5], in experiment [6] and in experiment [7] was inactive. Also, the compound was classed as inactive in experiment [8] and in experiment [9]. In addition, the half-maximal activity concentration (AC50) in [2] is 13.5 µM (active).

For the compound `CCN(CC)CC`, the outcome in experiment [1], in [2], in experiment [3], in experiment [4], in [5] and in experiment [6] was inactive. For the same compound, the outcome in experiment [7], in [8], in experiment [9] and in experiment [10] was inactive. In addition, the AC50 in experiment [5] is 18.3 µM (active).

Regarding `C=C(c1ccc(C(=O)O)cc1)c1cc2c(cc1C)C(C)(C)CCC2(C)C`, the half-maximal activity concentration (AC50) in experiment [1] was 14.9 µM (active) and 25.3 µM (active); in experiment [2], 0.154 µM (active); in experiment [3] it was 9.14 nM (active) and 19.3 nM (active); in experiment [4], 2.2 µM (active); in experiment [6], 32.9 µM (active); in [9], 11.1 µM (active) and 29.8 µM (active). The AC50 in [10] was 13.7 µM (active). Besides, the result in experiment [2], in experiment [4], in experiment [5], in experiment [6], in experiment [7] and in experiment [8] was inactive. The compound was called inactive in experiment [10].

Consider `O=C(F)C(F)(F)C(F)(F)C(F)(F)C(=O)F`, for which the outcome in [1], in experiment [2], in experiment [3], in experiment [4], in experiment [5] and in experiment [6] was inactive. Further, the outcome in experiment [7], in [8], in experiment [9] and in experiment [10] was inactive.

Turning to `CCCCCCCCCCCC[N+](C)(C)Cc1ccccc1`, the call in experiment [1], in experiment [2], in experiment [3], in experiment [4], in experiment [5] and in experiment [6] was inactive. The call in experiment [7] and in experiment [8] was inactive. Besides, the concentration at half-maximal activity (AC50) in [6] is 6.43 µM (active).

Consider `Clc1ccc2c(Cl)ccnc2c1`, for which the compound was called inactive in experiment [1], in [2], in experiment [4], in experiment [5], in experiment [6] and in [7]. Further, the call in experiment [8], in experiment [9] and in experiment [10] was inactive. Moreover, the concentration at half-maximal activity (AC50) in [3] is 41.2 µM (active).

As for `O=C1NS(=O)(=O)c2ccccc21`, the compound was classed as inactive in experiment [1], in experiment [2], in [3], in experiment [4], in experiment [5] and in experiment [6]. For the same compound, the outcome in [7], in experiment [8], in experiment [9] and in experiment [10] was inactive. Besides, in experiment [2], the AC50 is 55.9 µM (active).

As to `CCOC=O`, the compound was called inactive in [1], in [2], in experiment [3], in [4], in [5] and in experiment [6]. Further, the compound was classed as inactive in [7], in [8] and in experiment [9].

`Cc1ccccc1C(OCCN(C)C)c1ccccc1` (stereo not given): the compound was called inactive in [1], in [2], in [3], in experiment [4], in experiment [5] and in [6]. The call in experiment [7], in experiment [9] and in experiment [10] was inactive. Moreover, the figures for the concentration at half-maximal activity (AC50) in experiment [2] and in experiment [7] were 27 µM (active) and 48.6 µM (active), respectively.

Turning to `CCOC(OCC)C(=O)c1ccccc1`, the compound was classed as inactive in [1], in experiment [3], in experiment [4], in experiment [5], in experiment [6] and in experiment [7]. The compound was classed as inactive in experiment [8] and in experiment [9]. In addition, the concentration at half-maximal activity (AC50) in experiment [2] was 36.8 µM (active).

Consider `COc1cc([N+](=O)[O-])ccc1N`, for which the compound was classed as inactive in experiment [1], in experiment [2], in experiment [3], in experiment [4], in experiment [5] and in [6]. For the same compound, the call in [7], in experiment [8] and in [9] was inactive.

As for `C=CCOCC(CO)(CO)CO`, the compound was called inactive in experiment [1], in [3], in [4], in experiment [5], in experiment [6] and in [7]. Besides, the outcome in experiment [8], in experiment [9] and in experiment [10] was inactive. The AC50 in experiment [2] is 25.3 µM (active).

For `COCN(COC)c1nc(N(COC)COC)nc(N(COC)COC)n1`, the compound was called inactive in experiment [1], in experiment [3], in [4], in [5], in experiment [6] and in experiment [7]. The compound was classed as inactive in experiment [8], in experiment [9] and in [10]. The half-maximal activity concentration (AC50) in experiment [2] is 45.3 µM (active).

Turning to `CCCCc1ccc2ccccc2c1S(=O)(=O)O`, the compound was classed as inactive in experiment [1], in experiment [3], in experiment [4], in [5], in [6] and in experiment [7]. Moreover, the call in experiment [8], in experiment [9] and in [10] was inactive. Moreover, in [2], the AC50 was 2.52 µM (active).

Turning to `C=CC(=O)OCC(CO)(COCC(COC(=O)C=C)(COC(=O)C=C)COC(=O)C=C)COC(=O)C=C`, the half-maximal activity concentration (AC50) in experiment [1] was 2.71 µM (active); in [4] it was 2.71 µM (active); in experiment [5] it was 5.94 µM (active); in [6], 3.37 µM (active); in experiment [7], 2.85 µM (active); in experiment [10] it was 0.426 µM (active). The result in experiment [2], in [3], in experiment [8] and in experiment [9] was inactive.

As to `CCCCN(C)C`, the compound was called inactive in [1], in experiment [3], in experiment [4], in [5], in [6] and in experiment [7]. The compound was classed as inactive in [8], in experiment [9] and in experiment [10]. In addition, in experiment [2], the concentration at half-maximal activity (AC50) was 26.9 µM (active).

As for `NNc1nc(-c2ccc([N+](=O)[O-])cc2)cs1`, the compound was classed as inactive in experiment [1], in experiment [2], in [3], in experiment [4], in experiment [5] and in experiment [6]. Besides, the compound was classed as inactive in experiment [7], in experiment [8], in experiment [9] and in experiment [10].

On to `CCCCC(CC)C(=O)OCCOCCOCCOCCOC(=O)C(CC)CCCC` (stereo not given), for which the result in experiment [1], in experiment [3], in experiment [4], in [5], in experiment [6] and in experiment [7] was inactive. In addition, the compound was classed as inactive in [8], in experiment [9] and in experiment [10]. The concentration at half-maximal activity (AC50) in experiment [2] was 27.5 µM (active).

Turning to `O=C(OC(=O)C(F)(F)C(F)(F)F)C(F)(F)C(F)(F)F`, the call in experiment [1], in experiment [2], in [3], in experiment [4], in experiment [5] and in experiment [6] was inactive. Also, the outcome in [7], in experiment [8], in experiment [9] and in experiment [10] was inactive.

Turning to `OCC(F)(F)C(F)(F)C(F)(F)C(F)(F)C(F)(F)C(F)(F)C(F)(F)C(F)(F)C(F)(F)C(F)(F)C(F)(F)F`, the compound was classed as inactive in [1], in experiment [2], in experiment [3], in experiment [4], in experiment [5] and in experiment [6]. Further, the call in experiment [7], in experiment [8], in [9] and in experiment [10] was inactive.
